# According to article PMC4336329 (PLoS ONE, 2015):
# Out of some 310,000 compounds screened, about 14,000 (4.5%) showed an effect of 50% or more. The effect is printed as a negative number. Only a selection was taken, and strong results are over-represented in it overall.
# Target: human ether-à-go-go-related gene (hERG) potassium channel (human, UniProt Q12809)
# Assay: primary screen, population patch clamp on CHO cells stably expressing hERG; higher = less effect of the substance
# 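Note: peak tail current of the secondary pulse compared with the same well before compound.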
# Chain of human ether-à-go-go-related gene (hERG) potassium channel (Q12809 whole entry, looked up): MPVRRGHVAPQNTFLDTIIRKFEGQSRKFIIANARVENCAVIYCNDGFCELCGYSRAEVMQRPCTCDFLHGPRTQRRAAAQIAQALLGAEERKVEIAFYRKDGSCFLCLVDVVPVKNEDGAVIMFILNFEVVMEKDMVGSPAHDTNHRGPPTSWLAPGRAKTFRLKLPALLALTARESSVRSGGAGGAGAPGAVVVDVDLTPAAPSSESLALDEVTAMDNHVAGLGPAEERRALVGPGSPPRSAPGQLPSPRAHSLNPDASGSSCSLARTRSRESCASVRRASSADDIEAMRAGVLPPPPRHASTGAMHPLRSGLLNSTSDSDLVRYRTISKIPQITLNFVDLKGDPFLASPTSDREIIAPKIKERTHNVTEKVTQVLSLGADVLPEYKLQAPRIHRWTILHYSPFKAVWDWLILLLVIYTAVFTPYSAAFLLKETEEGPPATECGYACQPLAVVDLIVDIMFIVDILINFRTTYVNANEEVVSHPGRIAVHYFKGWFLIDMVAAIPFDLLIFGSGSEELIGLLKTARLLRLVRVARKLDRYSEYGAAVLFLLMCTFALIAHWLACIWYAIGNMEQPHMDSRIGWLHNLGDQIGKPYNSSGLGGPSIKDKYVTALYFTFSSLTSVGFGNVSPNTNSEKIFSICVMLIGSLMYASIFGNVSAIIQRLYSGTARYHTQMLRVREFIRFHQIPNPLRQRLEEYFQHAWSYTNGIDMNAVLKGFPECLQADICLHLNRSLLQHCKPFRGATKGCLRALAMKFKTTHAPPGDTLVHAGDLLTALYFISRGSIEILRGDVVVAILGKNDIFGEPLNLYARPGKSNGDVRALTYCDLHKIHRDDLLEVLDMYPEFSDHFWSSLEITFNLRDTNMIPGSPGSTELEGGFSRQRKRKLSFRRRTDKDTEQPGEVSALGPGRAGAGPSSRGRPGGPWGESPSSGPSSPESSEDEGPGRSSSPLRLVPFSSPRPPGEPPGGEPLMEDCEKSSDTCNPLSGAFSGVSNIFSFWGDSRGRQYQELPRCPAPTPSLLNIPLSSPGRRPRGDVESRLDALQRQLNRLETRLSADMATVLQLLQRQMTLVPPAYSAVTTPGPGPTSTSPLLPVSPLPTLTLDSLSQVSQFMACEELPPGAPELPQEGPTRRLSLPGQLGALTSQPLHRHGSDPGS
row,SMILES,"hERG current change (%, negative = inhibition) at 10uM"
1,CN(C)S(=O)(=O)N1CCN(c2ccccc2)CC1,-1.78%
2,O=C(CN1C(=O)NC2(CCc3ccccc32)C1=O)Nc1cc(C(F)(F)F)ccc1N1CCOCC1 (stereo not drawn),-5.15%
3,Cc1ccccc1CN1CCN(Cc2ccc3cccc(F)c3n2)CC1CCO (stereo not drawn),-32.7%
4,Cc1ccc(N(CC(=O)NCC(O)c2ccccc2)S(=O)(=O)c2ccc(C)cc2)cc1 (stereo not drawn),-65.9%
5,O=C(NCCCN1CCN(Cc2ccccc2)CC1)c1nnc(Cc2c(F)cccc2Cl)o1,-63.1%
6,COc1ccc(C=NCCC2(O)CC(C)N(C)CC2C)cc1 (stereo not drawn),8.31%
7,Cc1ccc2c(CN3CCC(C)CC3)cc(=O)oc2c1,-50%
8,CC1(C(=O)OCc2cc(=O)n3cc(Br)ccc3n2)CC1(Cl)Cl (stereo not drawn),-54.3%
9,CC1=C(C(=O)Nc2ccccc2)C(c2cccs2)NC(=O)N1 (stereo not drawn),15.6%
10,Cc1ccc(C)c(S(=O)(=O)NCC(=O)Nc2ccc3c(c2)OCO3)c1,3.55%
11,CCc1nnc(NC(=O)CCN2C(=O)/C(=C/c3cc(OC)c(OC)c(OC)c3)SC2=S)s1,8.4%
12,COc1ccc(NC(=O)c2cccnc2)cc1,-11.1%
13,CCOC(=O)N1CCN(c2c(-c3ccccc3)c3cc(Cl)ccc3[nH]c2=O)CC1,-11.4%
14,Cl.NS(=O)(=O)c1ccc(CCNCc2cc(Cl)ccc2OCc2ccccc2)cc1,-74.5%
15,CCC(C)NCCOCCOc1ccc(Cl)c(C)c1C.O=C(O)C(=O)O (stereo not drawn),-31.7%
16,CCCN(CC(=O)Nc1ccccc1OC)C(=O)c1cccc(S(=O)(=O)Nc2ccc(OC)cc2)c1,-11.4%
17,Cn1c(SCC(=O)NCc2ccc3c(c2)OCO3)nc2c(c1=O)SCC2,-21%
18,Cc1ccc2nc(/C(C#N)=C\c3ccc(Oc4ccc(C(F)(F)F)cc4[N+](=O)[O-])cc3)[nH]c2c1,20.8%
19,O=C(c1cc2ccccc2oc1=O)N1CCN(CCc2ccccc2)CC1,-71.8%
20,Cc1ccc(OCCN2CCNCC2)c([N+](=O)[O-])c1.O=C(O)C(=O)O,-5.84%
21,COc1ccc(CNC(=O)c2cccc3c2C(=O)N(CC2CCCO2)C3)cc1 (stereo not drawn),-34.5%
22,CCCCN(CCCC)CCCN1CC(=O)N2[C@@H](Cc3c([nH]c4ccccc34)C2(C)C)C1=O,-73.2%

row,SMILES,"hERG current change (%, negative = inhibition) at 10uM"
1,CCOc1cc(CN2CCCCCC2)ccc1OC,-3.28%
2,CCOC(=O)C1CCCN(C(=O)c2ccc(C)c(S(=O)(=O)N3CCCCC3)c2)C1 (stereo not drawn),-25.3%
3,O=c1c2ccccc2nc(-c2ccc(-c3ccccc3)cc2)n1-c1ccncc1,-42.9%
4,CC(=O)c1c(C)nc2ccccc2c1N,-10.1%
5,COc1ccc2[nH]cc(C(=O)CN(C)C)c2c1,9.06%
6,O=c1c2ccccc2nnn1Cc1ccc(Br)cc1,8.66%
7,O=c1[nH]c(=O)n(Cc2ccccc2)c(O)c1/C=N/Nc1c(F)c(F)c(F)c(F)c1F,3.83%
8,COc1ccccc1CCNC(=O)c1ccc(OC)c(OC2CCN(C(C)C)CC2)c1,-46.3%
9,COc1ccccc1N1CCN(C(=O)C(C)N(c2ccccc2)S(C)(=O)=O)CC1 (stereo not drawn),5.64%
10,CC(OC(=O)CNC(=O)c1ccco1)C(=O)Nc1ccc(Cl)cn1 (stereo not drawn),-11.4%
11,Cc1ccc(NC(=S)NC2CC3CCC(C2)N3Cc2ccco2)cc1C (stereo not drawn),-36.1%
12,CCOC(=O)C1(Cc2cccc(Cl)c2)CCCN(C(=O)c2cc(C)on2)C1 (stereo not drawn),-9.8%
13,CCOC(=O)C1=C(COC(=O)[C@H](C)NS(=O)(=O)c2ccc(NC(C)=O)cc2)NC(=O)NC1C (stereo partly drawn),21.2%
14,O=C(CSc1nc2ccc([N+](=O)[O-])cc2[nH]1)c1ccc(Cl)cc1,12.1%
15,CCCc1nc(SCC(=O)Nc2nnc(SCC)s2)c2c(=O)n(C)c(=O)n(C)c2n1,3.68%
16,COc1cccc(OC)c1C(=O)OCC(=O)NCC(C)C,24.7%
17,CCn1cc(CN(C)C(=O)/C=C/c2ccc([N+](=O)[O-])cc2)c(C)n1,-59.4%
18,COCC(=O)OC/C(O)=C(\C#N)c1nc2ccccc2[nH]1,11%
19,O=C(NC1=NCCS1)c1ccc(Cl)c(S(=O)(=O)N2CCCCC2)c1,-2.52%
20,CC(C)c1ccc(NC(=O)C(c2ccccc2)N2CCN(C(=O)c3ccco3)CC2)cc1 (stereo not drawn),-69.8%
21,CC1CC(C)CN(CCC(=O)Nc2ccc(Br)cc2)C1.Cl (stereo not drawn),-53.5%
22,COC(=O)c1nn(-c2ccc(-c3ccccc3)cc2)cc1O,-3.85%

row,SMILES,"hERG current change (%, negative = inhibition) at 10uM"
1,O=C(c1ccccc1F)N(Cc1cccs1)C1CCS(=O)(=O)C1 (stereo not drawn),21.9%
2,O=C1CC2(CCN(C(=O)c3cccc([N+](=O)[O-])c3)CC2)Oc2ccccc21,-75.7%
3,NC(=O)COC(=O)c1ccc(Cl)c(S(=O)(=O)N2CCCCCC2)c1,-4.36%
4,COc1ccc(CCNC(=O)c2cccc3c2C(=O)N(C2CCCCC2)C3)cc1OC,-24.1%
5,COc1ccccc1NC(=O)CSc1nnc(-c2ccoc2C)n1C,-1.59%
6,COc1ccc(NC(=O)CSc2nnc(C3CC3)n2C)cc1S(=O)(=O)N1CCOCC1,-0.595%
7,Cc1ccc(Cn2c(SCC(C)C)nc3c2c(=O)n(C)c(=O)n3C)cc1,4.03%
8,Cc1ccc2c(C)c(C(=O)N3CCN(Cc4ccccn4)CC3)oc2c1C,-23.1%
9,COc1ccc(-c2c(C(C)=O)c(C)nc3sc4c(=N)n(N)cnc4c23)cc1,3.48%
10,Cc1ccc2cc(CN(C)S(C)(=O)=O)c(=O)[nH]c2c1,26.9%
11,Cc1cc(C(=O)CS(=O)(=O)c2ccc(Cl)cc2)cc(C)c1O,16.6%
12,CCC(CC)COC(=O)C1=C(C)NC(=O)NC1c1ccc([N+](=O)[O-])cc1 (stereo not drawn),11.6%
13,CCc1ccc2ncc(S(=O)(=O)c3ccc(C)c(C)c3)c(N3CCCC3)c2c1,0.769%
14,CC(=O)N1CCCc2cc(S(=O)(=O)N(CC(C)C)CC(C)C)ccc21,-50.4%
15,COc1ccc(C(=S)N2CCCC2)cc1Br,-7.39%
16,COc1cccc(N2CCN(C(=O)c3cccnc3)CC2)c1,11.2%
17,COC(=O)C1=C(C)NC(C)=C(C(=O)OCCN(C)Cc2ccccc2)C1c1cccc([N+](=O)[O-])c1.Cl (stereo not drawn),0.0465%
18,O=S(=O)(c1ccc(F)c(F)c1)N1CCN(Cc2ccc3c(c2)OCO3)CC1,-51.4%
19,Cc1ccc(S(=O)(=O)NNC(=S)Nc2c(Cl)cccc2Cl)cc1,16.8%
20,CC(C)Oc1cccc(C(=O)Nc2ccc(NC(=O)c3ccco3)cc2)c1,6.06%
21,O=C(NCc1ccc2c(c1)OCO2)C1CCN(Cc2cnn(-c3ccccc3)c2-n2cccc2)CC1,-49.2%
22,O=C(Nc1ccc(F)cc1F)c1ccco1,2.94%

row,SMILES,"hERG current change (%, negative = inhibition) at 10uM"
1,Cc1noc(C)c1COC(=O)CN(C)S(=O)(=O)c1ccc(Cl)cc1,-14.4%
2,CC(=O)c1cccc(S(=O)(=O)NCC(c2ccco2)N2CCCCC2)c1 (stereo not drawn),-24.1%
3,COc1ccc(N2CCN(C(=O)CSc3ccccc3N)CC2)cc1,3.07%
4,O=C(Nc1ccc(Cl)cc1)N(Cc1cccs1)Cc1cccs1,0.899%
5,CC(=O)N(C)c1ccc(NC(=S)Nc2cccc3ccccc23)cc1,3.38%
6,O=C(Nc1ccc2c(c1)OCO2)NC1CCN(Cc2ccccc2)CC1,-24.8%
7,c1coc(CNc2nc3ccccc3n2CCN2CCOCC2)c1,-33.2%
8,COc1ccccc1NC(=O)N(CCN(C)C)Cc1cc2cc(C)ccc2[nH]c1=O,-50.2%
9,CCCCn1nc(C(=O)NCc2ccccc2CN2CCCC2)c2ccccc2c1=O,-64.6%
10,COCC(C)NC(=O)c1noc2c1CCc1cc(OC)ccc1-2 (stereo not drawn),-25.9%
11,C[C@@H](NC(=O)c1nc[nH]c1C(=O)NC1CCN(C(=O)OC(C)(C)C)CC1)c1ccccc1,-14.4%
12,COc1ccc(C(=O)CC(=O)C(=O)Nc2ccc(OC)c(Cl)c2)cc1,12.9%
13,CC(C)[C@H](NC(=O)c1ccccc1F)C(=O)Nc1ccc2c(c1)OCO2,5.82%
14,COc1ccc(NC(=O)CSC2CC(=O)N(c3ccc4c(c3)OCCO4)C2=O)cc1 (stereo not drawn),4.54%
15,COc1ccc2c(c1)CC/C2=N\NC(=O)c1ccccc1,-3.69%
16,O=C1CCc2cc(S(=O)(=O)N3CCN(Cc4ccc5c(c4)OCO5)CC3)ccc2N1,-70.1%
17,O=C(COc1ccc(Br)cc1Cl)NC1CCN(Cc2ccccc2)CC1,-67.3%
18,COc1cc(/C=N/NC(=O)CCN2CCN(Cc3ccccc3)CC2)cc(OC)c1OC,-29.2%
19,O=c1cc(CSc2nc(NCc3ccccc3)c3ccccc3n2)nc2ccc(Cl)cn12,-59.3%
20,Cc1ccc(C(=O)NCCNC(=O)CN2CCCC2)cc1,5.16%
21,Cc1cccc(C)c1NC(=S)N(CCCN1CCN(C)CC1)Cc1cccs1,-47.8%
